Sampled rows, rich in hits. Any-hit rate of the full collection: about 9.9%.
ALDH1A1 block: inhibitors of human aldehyde dehydrogenase 1A1; P00352; Purified ALDH1A1, NADH fluorescence, propionaldehyde substrate; 7.3% of 220,000 active; Potency, µM (top dose mostly 75.3 µM), for the others: at the top dose activity, negative = inhibition, most hits filed as inhibitors; AID 1030;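 further: plate controls were no enzyme wells and a reference inhibitor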
HPGD inh: inhibitors of human 15-hydroxyprostaglandin dehydrogenase (HPGD). P15428. purified HPGD, NADH fluorescence kinetic, PGE2 substrate. Potency, µM, inactives show at the top dose activity change, negative = inhibition, usual class: inhibitors. 4.3% of 150,000 active. AID 894
Target sequence (P15428 whole entry, looked up): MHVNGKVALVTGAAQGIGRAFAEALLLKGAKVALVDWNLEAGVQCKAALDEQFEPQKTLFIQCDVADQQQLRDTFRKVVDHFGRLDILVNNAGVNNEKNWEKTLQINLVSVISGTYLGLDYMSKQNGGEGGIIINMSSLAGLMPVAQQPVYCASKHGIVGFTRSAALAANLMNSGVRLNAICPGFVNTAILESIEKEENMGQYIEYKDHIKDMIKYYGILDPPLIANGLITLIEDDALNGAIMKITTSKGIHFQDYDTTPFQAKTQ
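20 nM HPGD preincubated 15 min at room temperature with compound in 50 mM Tris-HCl pH 8, 0.01% Tween 20. Started with 1 mM NAD+ and 30 uM prostaglandin E2; NADH fluorescence (360/450 nm) read 5 times over 30-s intervals, last minus first.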
Tau fibril ThT: blocks human tau fibril formation measured by thioflavin T; P10636; recombinant tau K18 P301L, heparin-induced fibrillization, ThT fluorescence; 2.1% of 270,000 active; AID 1460; Potency, µM (top dose mostly 57.4 µM), for inactives: at the highest dose activity, negative = inhibition, actives largely listed as inhibitors; active means well fitted curve in the direction sought with a large enough effect; inconclusive means small, poorly fitted or top-dose-only effect, or another doubt; inactive means no such curve, though single readings can be large; an effect the other way counts as inactive or inconclusive; further: nearly all actives have a fitted effect of over 55% in size
Target sequence (P10636 561-689 P618L limits assumed): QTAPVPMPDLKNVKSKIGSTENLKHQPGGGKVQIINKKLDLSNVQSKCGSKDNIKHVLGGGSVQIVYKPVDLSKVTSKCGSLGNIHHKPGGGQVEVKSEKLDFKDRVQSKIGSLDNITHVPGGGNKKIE
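In this qHTS, human K18 P301L tau is incubated with compound and heparin for 6 hr at 37 C, and Thioflavin T fluorescence then reports fibril load.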
KDM4E inh: JMJD2E (human) inhibition; Potency, µM (series often up to 57.1 µM), for inactives: at the top dose activity change, negative = inhibition, actives largely listed as inhibitors; B2RXH2; AID 2147; 1.6% of 230,000 active; JMJD2E catalytic domain, FDH-coupled NADH fluorescence (FDH is formaldehyde dehydrogenase);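 further: 0% = wells with enzyme and -100% = buffer wells without enzyme; nearly all actives have a fitted effect of over 50% in size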
Tau FP inhib: inhibitors of human tau fibril formation | K18 P301L tau heparin fibrillization, Alexa594 FP, 6 h | Potency, µM (highest dose often 57.7 µM), without a hit: at the top dose activity, negative = inhibition, usual class: inhibitors | 0.39% of 280,000 active; active means well fitted curve in the direction sought with a large enough effect; inconclusive means small, poorly fitted or top-dose-only effect, or another doubt; inactive means no such curve, though single readings can be large; an effect the other way counts as inactive or inconclusive; further: nearly all actives have a fitted effect of over 55% in size
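Recombinant K18 P301L […], labeled with Alexa 594 at 0.24 uM over 15 uM unlabeled; heparin inducer 20 uM final; 37 C, 6 hr; FP endpoint.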
Tau fluor counter: counter-screen for tau fibril formation inhibitors; AID 1463; tau K18 P301L (four-repeat tau fragment) Alexa594 fluorescence, heparin fibrillization; Potency, µM (doses to about 57.7 µM), without a hit: top-dose activity change, negative = decrease; 0.93% of 280,000 active; active means well fitted curve in the direction sought with a large enough effect; inconclusive means small, poorly fitted or top-dose-only effect, or another doubt; inactive means no such curve, though single readings can be large; an effect the other way counts as inactive or inconclusive; further: nearly all actives have a fitted effect of over 55% in size
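Human K18 P301L tau (15 uM unlabeled plus 0.24 uM Alexa 594-labeled, final) in 100 mM sodium acetate pH 7 was mixed with compound and 20 uM heparin and incubated 6 hr at 37 C.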
Active calls of the source: *; ? = inconclusive; / = no result shown; [ ] = remark or other dose. Unless noted, the call rests on the fitted dose curve; in most records, active means well fitted inhibition curve with a large enough effect (not every such curve was filed as active); inconclusive means small, poorly fitted or top-dose-only effect, or another doubt; inactive means no such curve, though single readings can be large or run the other way. Unless noted, on the % scale 0 is the no-effect control and ±100 the full control effect; potency means the concentration at half of the fitted maximal effect.

SMILES	ALDH1A1 block	HPGD inh	Tau fibril ThT	KDM4E inh	Tau FP inhib	Tau fluor counter
O=S1(=O)CC(O)C(N=Nc2c(O)n(Cc3ccccc3)c3ccccc23)C1 (centres undefined)	/	/	-12%	1%	6%	-8%
C/C(=N\S(=O)(=O)c1ccc(C)cc1)Nc1cc(C(C)C)c(O)cc1C	2.8µM*	-6%	-7%	-1%	-12%	-20%
Fc1cccc(C[n+]2csc3ccccc32)c1	0.35µM*	4µM*	25µM*	?	?	-23%
COC(=O)c1cc2occc2n1CC(=O)Nc1ccc(C(C)C)cc1	/	/	-2%	/	1%	-2%
CN1/C(=C\C=O)C(C)(C)c2ccccc21	-6%	/	-17%	-27%	11%	14%
CCN(CC)CC[n+]1ccc2c(C)c3[nH]c4ccccc4c3c(C)c2c1	2%[13.5 µM]	-6%	/	/	/	/
O=S(=O)(/N=S1/CC=CCN1S(=O)(=O)c1ccccc1)c1ccccc1 (centres undefined)	2µM*	7.9µM*	?	28µM*	?	-1%
COc1ccc(C(=O)N2CCC[C@@]3(CCN(Cc4ccc(C#N)cc4)C3)C2)cc1	?	16µM*	/	/	/	/
Cc1ccc(C)c(S(=O)(=O)N=Nc2c(O)[nH]c3ccccc23)c1	10µM*	/	4%	3%	2%	-1%
COc1ccc(NC(=O)Nc2nnc(-c3ccccc3SCc3ccccc3)s2)cc1	-6%	-4%	-6%	5%	?	3.5µM*[quencher]
COc1ccccc1NS(=O)(=O)c1cc(NC(=O)c2ccncc2)ccc1N1CCCC1	11µM*	/	?	-17%	1%	22µM*[quencher]
O=C(CC1Nc2cccc3cccc(c23)NC1=O)Nc1ccccc1 (centres undefined)	?	-15%	9%	-3%	0%	8%
Cc1nc(NC(N)=S)sc1C(=O)Nc1ccccc1	?	-17%	-8%	-10%	0%	-8%
CSc1ncc(Cl)c(C(=O)Nc2cccc(C)c2)n1	-5%	-18%	-9%	-11%	-3%	-20%
Cc1cc(/C=N/O)c(C)n1-c1ccccc1	-7%	-27%	-17%	-28%	5%	-7%
COc1cccc(NC(=O)Cn2c(=O)n(CC(=O)NCc3ccc(C)cc3)c(=O)c3sccc32)c1	/	/	16%	/	-7%	0%
COc1ccccc1/C=C/C=N/N1CCN(Cc2ccc(Cl)cc2)CC1	18µM*	-25%	?	?	11%	-25%
CCOC(=O)C1=C(C)N=c2s/c(=C3\C(=O)Nc4ccccc43)c(=O)n2C1c1ccc2c(c1)OCO2 (centres undefined)	6%	?	18µM*	-21%	?	?
COCCn1c(C)cc(/C=C2/NC(=O)N(c3ccc(Cl)cc3)C2=O)c1C	-7%	-21%	?	?	-4%	-19%
O=C(CN1CCN(Cc2ccccc2)CC1)N/N=C/c1ccc(Br)s1	-4%	/	-15%	-4%	8%	-7%
O=C(CNC(c1ccccc1)c1ccccc1)Nc1cc([N+](=O)[O-])ccc1Cl	7.1µM*	-29%	9%	10%	-3%	-1%
COc1ccc(C(=O)NCCc2nnc3ccc(SCC(=O)Nc4cc(C)on4)nn23)cc1	-7%	/	-5%	?	-5%	-4%
Cc1coc2c1C(=O)C(=O)c1c-2ccc2c(C)cccc12	/	/	2µM*	-5%	?	-28%
CCOc1ccc(S(=O)(=O)N2CCN(c3ccc(OC)cc3)CC2)c2cccnc12	-8%	-2%	?	0%	-1%	-29%
CCOC(=O)N1CCN(C(=O)CSCC(=O)Nc2nc(-c3ccc(-c4ccccc4)cc3)cs2)CC1	?	-17%	?	35µM*	-12%	-22%
O=C1/C(=C/c2cccc(Cl)c2)CSc2sccc21	2%	/	-17%	4%	-2%	-29%

Screening results: PubChem BioAssay, National Center for Advancing Translational Sciences (NCATS)
